From PubChem BioAssay (EPA / NIEHS)
Results filed as inconclusive are left out. Active and inactive are the calls of the source. How the source made its calls: active means hit-call score of the fitted dose curve at least 0.9, where 1 is the maximum; inconclusive means response in the unintended direction; inactive means score below 0.9.

target: Estrogen receptor (Homo sapiens) (UniProt P03372); experiment: ATG_ERa_TRANS: Attagene TRANS-FACTORIAL HepG2 Assay for human Estrogen Receptor alpha (ERa) (AID 2282970); settings: HepG2 Attagene TRANS ERa GAL4 reporter, mRNA
Experimental: ATG_TRANS is a cell-based, multiplexed-readout assay that uses HepG2, a human liver cell line, with measurements taken at 24 hours after chemical dosing in a 24-well plate.ATG_ERa_TRANS is one of 30 assay component(s) measured or calculated from the ATG_TRANS assay. It is designed to make measurements of mRNA induction, a form of inducible reporter, as detected with fluorescence intensity signals by Reverse transcription polymerase chain reaction (RT-PCR) and Capillary electrophoresis technology.Data from the assay component ATG_ERa_TRANS was analyzed into 1 assay endpoint. This assay endpoint, ATG_ERa_TRANS, was analyzed in the positive analysis fitting direction relative to DMSO as the negative control and baseline of activity. Using a type of inducible reporter, measures of mRNA for gain-of-signal activity can be used to understand the reporter gene at the transcription factor-level as they relate to the gene ESR1. Furthermore, this assay endpoint can be referred to as a primary readout, because this assay has produced multiple assay endpoints where this one serves a reporter gene function. To generalize the intended target to other relatable targets, this assay endpoint is annotated to the nuclear receptor intended target family, where the subfamily is steroidal.
Human liver HepG2 cells are transiently transfected with multiple reporter transcription units (MRTUs) in 6-well plates using FuGene 6 reagent (Roche; 3 ml FuGene/1 mg DNA). The MRTU constructs are regulated by a cis-regulating element (promoter). […] A major difference between the CIS and TRANS system is that in CIS activities of endogenous TFs are measured, whereas the TRANS assay evaluates changes in activities of exogenous, chimeric NR-Gal4 proteins. […] At the end of 24 hour incubation, total RNA was isolated using TriZol reagent (Invitrogen). The isolated RNA is then reverse-transcribed using oligo(dT) primer and Mo-MLV reverse transcriptase (Invitrogen) with DNAse I (Ambion) treatment for 30 min. The one-tenth of the produced cDNA was amplified by PCR using Taq DNA polymerase (Invitrogen) and two reporter sequence-specific primers. The PCR products were fluorescently labeled by primer extension with 6-arboxyfluorescein (6-FAM) 5'-labeled reporter sequence-specific primer (2 min at 95 C, 20 s at 68 C and 10 min at 72 C) and these products were digested with 5U of HpaI (New England Biolabs) for 2h at 37 C. […] The raw capillary electrophoresis data was processed using Attagraph software (Attagene).

Estrogen receptor (Homo sapiens), sequence (P03372 whole entry, looked up, the tested form may be a part): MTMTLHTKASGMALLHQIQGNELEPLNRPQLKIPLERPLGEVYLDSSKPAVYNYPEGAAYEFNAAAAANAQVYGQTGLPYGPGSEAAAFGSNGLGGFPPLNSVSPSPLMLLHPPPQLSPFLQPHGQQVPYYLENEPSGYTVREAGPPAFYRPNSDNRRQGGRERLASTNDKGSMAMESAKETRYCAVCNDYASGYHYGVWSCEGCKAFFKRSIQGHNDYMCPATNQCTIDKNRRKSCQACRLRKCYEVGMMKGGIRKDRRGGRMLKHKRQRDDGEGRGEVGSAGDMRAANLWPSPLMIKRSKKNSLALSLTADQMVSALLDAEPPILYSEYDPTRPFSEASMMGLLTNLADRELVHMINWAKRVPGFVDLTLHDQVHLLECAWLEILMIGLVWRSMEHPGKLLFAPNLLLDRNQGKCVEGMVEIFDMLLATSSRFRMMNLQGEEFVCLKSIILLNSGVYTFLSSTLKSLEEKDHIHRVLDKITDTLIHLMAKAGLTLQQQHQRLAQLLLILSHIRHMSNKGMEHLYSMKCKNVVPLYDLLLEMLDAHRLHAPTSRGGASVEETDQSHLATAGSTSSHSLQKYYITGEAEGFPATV

SMILES | outcome | AC50
CC(=O)Oc1ccccc1C(=O)O | inactive | –
C=CCc1ccc(O)c(OC)c1 | – | 41.4 µM (active)
CCOc1ccc2c(c1)C(C)=CC(C)(C)N2 | – | 40.7 µM (active)
NC(=O)Cn1c(=O)cc(CCN2CCN(c3nccc4sccc34)CC2)c2ccc(F)cc21 | inactive | –
FC(F)(F)C(F)(F)C(F)(F)C(F)(F)C(F)(F)C(F)(F)CCI | inactive | –
COc1ccc(C)cc1N | inactive | –
COc1cc(/C=C/C(=O)CC(=O)/C=C/c2ccc(O)c(OC)c2)ccc1O | inactive | –
Nc1ccc2c(c1)C(=O)c1ccccc1C2=O | – | 13.6 µM (active)
CCCCCCCCCCO | inactive | –
O=c1[nH]cc(F)c(=O)[nH]1 | – | 26.1 µM (active)
COCCOCCOC | inactive | –
CCCCOC(=O)CCCCCCCCC(=O)OCCCC | inactive | –
CCCCCC(=O)O | inactive | –
Cc1cccc([N+](=O)[O-])c1C | – | 44.3 µM (active)
Nc1nc(N)c2nc(CNc3ccc(C(=O)N[C@@H](CCC(=O)O)C(=O)O)cc3)cnc2n1 | inactive | –
CCCc1cc(=O)[nH]c(=S)[nH]1 | – | 8.12 µM (active)
COc1cc(C=O)ccc1O | inactive | –
CCCCCCCCCCCCCCCC | inactive | –
CCCCCCOCCO | inactive | –
CNCc1cc(F)ccc1Oc1ccc(Cl)c(Cl)c1 | inactive | –

SMILES | outcome | AC50
CCCCCCC(=O)OCC | – | 17.6 µM (active)
COc1cc(-c2nc(NC(=O)c3cc4cc(C)cc(C)c4n3CC(=O)O)sc2CCC2CCCCC2)c(OC)cc1Cl | inactive | –
CCCCCCCC=O | inactive | –
CC(CO)OC(C)CO (stereo not given) (tested in a mixture with another compound) | inactive | –
Cc1ccc(N(C)C)cc1 | inactive | –
CCCCC(CC)COC(=O)CC(C(=O)OCC(CC)CCCC)S(=O)(=O)O (stereo not given) | inactive | –
Nc1ccccc1N | inactive | –
CCCCCCCCCCCCCO | – | 65.7 µM (active)
Cc1cccc(C)c1O | – | 31.9 µM (active)
CC(=O)OCCOCCOCCOC(C)=O | inactive | –
O=C(O)Cc1ccccc1Nc1c(Cl)cccc1Cl | inactive | –
O=C(OCCCCCOC(=O)c1ccccc1)c1ccccc1 | inactive | –
C=CCOC(=O)c1ccccc1C(=O)OCC=C | – | 76.7 µM (active)
Cc1ccc(Cl)cc1 | inactive | –
COCCOC[C@H](CC1(C(=O)NC2CCC(C(=O)O)CC2)CCCC1)C(=O)Oc1ccc2c(c1)CCC2 (stereo not given in full) | inactive | –
CC(=O)OC/C=C(\C)CCC=C(C)C | inactive | –
O=c1c(O)c(-c2ccc(O)c(O)c2)oc2cc(O)cc(O)c12 | – | 14.9 µM (active)
NS(=O)(=O)c1cc2c(cc1Cl)NCNS2(=O)=O | inactive | –
NCCO | inactive | –
COc1cccc2c1C(=O)c1c(O)c3c(c(O)c1C2=O)C[C@@](O)(C(=O)CO)C[C@@H]3O[C@H]1C[C@H](N)[C@H](O)[C@H](C)O1 | inactive | –
